# Data taken from article PMC9911399, “Two distinct binding modes provide the RNA-binding protein RbFox with extraordinary sequence specificity”.
# Numbering of substitutions follows the chain as printed; changes in the protein carry UniProt numbers. The full ranking holds about 16,000 sequences; the median of “ka relative to ugcaugu” is about 0.096, and the highest 2% start at about 0.35. This excerpt belongs to a sample that is enriched for the highest values.
# T1: RBFOX1 RRM RbFoxmut (Fox-RRM*) (Homo sapiens, UniProt Q9NWB1 109-208, R118D;E147R;N151S;E152T)
# T1 sequence: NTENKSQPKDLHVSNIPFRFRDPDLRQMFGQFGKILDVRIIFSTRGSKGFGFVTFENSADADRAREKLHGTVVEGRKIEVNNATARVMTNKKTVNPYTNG
# B1: GCUCUGU (DNA:RNA)
# RNA: GGGAGACCGGAAUUCAGAUUGUCCGCUCUGUUUAAAUCCCGUCGUAGCCACCA
# DNA 1: CAATCTGAATTCCGGTCTCCC
# DNA 2: TGGTGGCTACGACGGGATT
# B2: ACCACUU (DNA:RNA)
# RNA: B1 RNA with G25A, U27C, C28A, U29C, G30U
# DNA 1: CAATCTGAATTCCGGTCTCCC
# DNA 2: TGGTGGCTACGACGGGATT
# B3: GCUCAUC (DNA:RNA)
# RNA: B1 RNA with U29A, G30U, U31C
# DNA 1: CAATCTGAATTCCGGTCTCCC
# DNA 2: TGGTGGCTACGACGGGATT
# B4: UUAAUGA (DNA:RNA)
# RNA: B1 RNA with G25U, C26U, U27A, C28A, U31A
# DNA 1: CAATCTGAATTCCGGTCTCCC
# DNA 2: TGGTGGCTACGACGGGATT
# B5: CUGGUAA (DNA:RNA)
# RNA: B1 RNA with G25C, C26U, U27G, C28G, G30A, U31A
# DNA 1: CAATCTGAATTCCGGTCTCCC
# DNA 2: TGGTGGCTACGACGGGATT
# B6: AAGAUCU (DNA:RNA)
# RNA: B1 RNA with G25A, C26A, U27G, C28A, G30C
# DNA 1: CAATCTGAATTCCGGTCTCCC
# DNA 2: TGGTGGCTACGACGGGATT
# B7: AAAUCAC (DNA:RNA)
# RNA: GGGAGACCGGAAUUCAGAUUGUCCAAAUCACUUAAAUCCCGUCGUAGCCACCA
# DNA 1: CAATCTGAATTCCGGTCTCCC
# DNA 2: TGGTGGCTACGACGGGATT
# B8: GCGUCGU (DNA:RNA)
# RNA: B1 RNA with U27G, C28U, U29C
# DNA 1: CAATCTGAATTCCGGTCTCCC
# DNA 2: TGGTGGCTACGACGGGATT
# B9: UUAUGCG (DNA:RNA)
# RNA: B7 RNA with A25U, A26U, C29G, A30C, C31G
# DNA 1: CAATCTGAATTCCGGTCTCCC
# DNA 2: TGGTGGCTACGACGGGATT
# B10: GUAUGUC (DNA:RNA)
# RNA: B7 RNA with A25G, A26U, C29G, A30U
# DNA 1: CAATCTGAATTCCGGTCTCCC
# DNA 2: TGGTGGCTACGACGGGATT
# B11: CGCGUCG (DNA:RNA)
# RNA: B1 RNA with G25C, C26G, U27C, C28G, G30C, U31G
# DNA 1: CAATCTGAATTCCGGTCTCCC
# DNA 2: TGGTGGCTACGACGGGATT
# B12: GCGUAUG (DNA:RNA)
# RNA: B1 RNA with U27G, C28U, U29A, G30U, U31G
# DNA 1: CAATCTGAATTCCGGTCTCCC
# DNA 2: TGGTGGCTACGACGGGATT
# B13: GCGUUUG (DNA:RNA)
# RNA: B1 RNA with U27G, C28U, G30U, U31G
# DNA 1: CAATCTGAATTCCGGTCTCCC
# DNA 2: TGGTGGCTACGACGGGATT
# B14: GCGUCCG (DNA:RNA)
# RNA: B7 RNA with A25G, A26C, A27G, A30C, C31G
# DNA 1: CAATCTGAATTCCGGTCTCCC
# DNA 2: TGGTGGCTACGACGGGATT
# B15: GUAUGCC (DNA:RNA)
# RNA: B7 RNA with A25G, A26U, C29G, A30C
# DNA 1: CAATCTGAATTCCGGTCTCCC
# DNA 2: TGGTGGCTACGACGGGATT
# B16: GUAUGCG (DNA:RNA)
# RNA: B7 RNA with A25G, A26U, C29G, A30C, C31G
# DNA 1: CAATCTGAATTCCGGTCTCCC
# DNA 2: TGGTGGCTACGACGGGATT
# B17: GGUCGGG (DNA:RNA)
# RNA: B1 RNA with C26G, U29G, U31G
# DNA 1: CAATCTGAATTCCGGTCTCCC
# DNA 2: TGGTGGCTACGACGGGATT
# B18: GGGACGG (DNA:RNA)
# RNA: B1 RNA with C26G, U27G, C28A, U29C, U31G
# DNA 1: CAATCTGAATTCCGGTCTCCC
# DNA 2: TGGTGGCTACGACGGGATT
# B19: GGUUUUU (DNA:RNA)
# RNA: B1 RNA with C26G, C28U, G30U
# DNA 1: CAATCTGAATTCCGGTCTCCC
# DNA 2: TGGTGGCTACGACGGGATT
# B20: GUCCGGU (DNA:RNA)
# RNA: B1 RNA with C26U, U27C, U29G
# DNA 1: CAATCTGAATTCCGGTCTCCC
# DNA 2: TGGTGGCTACGACGGGATT
# B21: GGUUUGU (DNA:RNA)
# RNA: B1 RNA with C26G, C28U
# DNA 1: CAATCTGAATTCCGGTCTCCC
# DNA 2: TGGTGGCTACGACGGGATT
# B22: CGGUUUG (DNA:RNA)
# RNA: B7 RNA with A25C, A26G, A27G, C29U, A30U, C31G
# DNA 1: CAATCTGAATTCCGGTCTCCC
# DNA 2: TGGTGGCTACGACGGGATT
# B23: GGUUUGG (DNA:RNA)
# RNA: B1 RNA with C26G, C28U, U31G
# DNA 1: CAATCTGAATTCCGGTCTCCC
# DNA 2: TGGTGGCTACGACGGGATT
# B24: GGUUUUG (DNA:RNA)
# RNA: B1 RNA with C26G, C28U, G30U, U31G
# DNA 1: CAATCTGAATTCCGGTCTCCC
# DNA 2: TGGTGGCTACGACGGGATT
# B25: UACCCGA (DNA:RNA)
# RNA: B7 RNA with A25U, A27C, U28C, A30G, C31A
# DNA 1: CAATCTGAATTCCGGTCTCCC
# DNA 2: TGGTGGCTACGACGGGATT
# B26: GGUCCCA (DNA:RNA)
# RNA: B1 RNA with C26G, U29C, G30C, U31A
# DNA 1: CAATCTGAATTCCGGTCTCCC
# DNA 2: TGGTGGCTACGACGGGATT
# B27: GGAGCAG (DNA:RNA)
# RNA: B7 RNA with A25G, A26G, U28G, C31G
# DNA 1: CAATCTGAATTCCGGTCTCCC
# DNA 2: TGGTGGCTACGACGGGATT
# B28: GAAAUGC (DNA:RNA)
# RNA: B7 RNA with A25G, U28A, C29U, A30G
# DNA 1: CAATCTGAATTCCGGTCTCCC
# DNA 2: TGGTGGCTACGACGGGATT
# B29: GAAUGCU (DNA:RNA)
# RNA: B7 RNA with A25G, C29G, A30C, C31U
# DNA 1: CAATCTGAATTCCGGTCTCCC
# DNA 2: TGGTGGCTACGACGGGATT
# B30: CGAAUGC (DNA:RNA)
# RNA: B7 RNA with A25C, A26G, U28A, C29U, A30G
# DNA 1: CAATCTGAATTCCGGTCTCCC
# DNA 2: TGGTGGCTACGACGGGATT
# B31: UAAAUGC (DNA:RNA)
# RNA: B7 RNA with A25U, U28A, C29U, A30G
# DNA 1: CAATCTGAATTCCGGTCTCCC
# DNA 2: TGGTGGCTACGACGGGATT
# B32: GUAAUGC (DNA:RNA)
# RNA: B1 RNA with C26U, U27A, C28A, U31C
# DNA 1: CAATCTGAATTCCGGTCTCCC
# DNA 2: TGGTGGCTACGACGGGATT
# B33: GAUUGCU (DNA:RNA)
# RNA: B1 RNA with C26A, C28U, U29G, G30C
# DNA 1: CAATCTGAATTCCGGTCTCCC
# DNA 2: TGGTGGCTACGACGGGATT
# B34: GAUGCUU (DNA:RNA)
# RNA: B1 RNA with C26A, C28G, U29C, G30U
# DNA 1: CAATCTGAATTCCGGTCTCCC
# DNA 2: TGGTGGCTACGACGGGATT
# B35: GAAUUGC (DNA:RNA)
# RNA: B7 RNA with A25G, C29U, A30G
# DNA 1: CAATCTGAATTCCGGTCTCCC
# DNA 2: TGGTGGCTACGACGGGATT
# B36: GCAAUGC (DNA:RNA)
# RNA: B1 RNA with U27A, C28A, U31C
# DNA 1: CAATCTGAATTCCGGTCTCCC
# DNA 2: TGGTGGCTACGACGGGATT
# B37: UGAAUGC (DNA:RNA)
# RNA: B7 RNA with A25U, A26G, U28A, C29U, A30G
# DNA 1: CAATCTGAATTCCGGTCTCCC
# DNA 2: TGGTGGCTACGACGGGATT
# B38: GGAAUGC (DNA:RNA)
# RNA: B1 RNA with C26G, U27A, C28A, U31C
# DNA 1: CAATCTGAATTCCGGTCTCCC
# DNA 2: TGGTGGCTACGACGGGATT
# B39: UUAAUGC (DNA:RNA)
# RNA: B7 RNA with A25U, A26U, U28A, C29U, A30G
# DNA 1: CAATCTGAATTCCGGTCTCCC
# DNA 2: TGGTGGCTACGACGGGATT
# Biological target: T1, RBFOX1 RRM RbFoxmut (Fox-RRM*)
# Assay: EMSA; HiTS-Eq, 1 nM pool, 10 min; buffer printed only for the single-RNA assays: 10 mM Tris pH 7.5, 150 mM NaCl, 3.4 mM EDTA, 0.001% NP-40, 30 C
# Conditions: tags: His6 N-terminal (pET28a); label: 5' 32P
# Method in brief: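 These values rest on relative association constants, computed from read-count changes of each RNA species versus the control reaction and normalised to the cognate motif. Reads came from free RNA recovered by 8% native PAGE after purified RbFox RRM (wild type or mutant) at increasing concentrations was equilibrated for 10 min in 50 µL with 1 nM of a 5′-radiolabelled pool with 7 randomized nucleotides and DNA-annealed flanks.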
row,Binder,binding signal
1,B1,0.102 KA relative to UGCAUGU
2,B2,0.0717 KA relative to UGCAUGU
3,B3,0.06 KA relative to UGCAUGU
4,B4,0.0717 KA relative to UGCAUGU
5,B5,0.121 KA relative to UGCAUGU
6,B6,0.0643 KA relative to UGCAUGU
7,B7,0.0617 KA relative to UGCAUGU
8,B8,0.129 KA relative to UGCAUGU
9,B9,0.13 KA relative to UGCAUGU
10,B10,0.334 KA relative to UGCAUGU
11,B11,0.101 KA relative to UGCAUGU
12,B12,0.876 KA relative to UGCAUGU
13,B13,0.403 KA relative to UGCAUGU
14,B14,0.135 KA relative to UGCAUGU
15,B15,0.278 KA relative to UGCAUGU
16,B16,0.468 KA relative to UGCAUGU
17,B17,0.0602 KA relative to UGCAUGU
18,B18,0.0996 KA relative to UGCAUGU
19,B19,0.056 KA relative to UGCAUGU
20,B20,0.132 KA relative to UGCAUGU

row,Binder,binding signal
1,B21,0.366 KA relative to UGCAUGU
2,B22,0.633 KA relative to UGCAUGU
3,B23,0.277 KA relative to UGCAUGU
4,B24,0.191 KA relative to UGCAUGU
5,B25,0.066 KA relative to UGCAUGU
6,B26,0.0504 KA relative to UGCAUGU
7,B27,0.0829 KA relative to UGCAUGU
8,B28,0.072 KA relative to UGCAUGU
9,B29,0.634 KA relative to UGCAUGU
10,B30,0.856 KA relative to UGCAUGU
11,B31,0.0677 KA relative to UGCAUGU
12,B32,0.127 KA relative to UGCAUGU
13,B33,0.141 KA relative to UGCAUGU
14,B34,0.0831 KA relative to UGCAUGU
15,B35,0.119 KA relative to UGCAUGU
16,B36,0.0545 KA relative to UGCAUGU
17,B37,0.485 KA relative to UGCAUGU
18,B38,0.686 KA relative to UGCAUGU
19,B39,0.118 KA relative to UGCAUGU
